In the library only some 21% were active in any assay of this set; here they are far more common.
Pf growth 48h – P. falciparum growth inhibition at 48 hours (one generation). 5.9% of 310,000 active. Potency, µM (series often up to 28.7 µM), for the others: at the top dose activity change, negative = inhibition, hits mostly inhibitors. AID 504832. P. falciparum luciferase growth in erythrocytes, 48 h; active = well fitted inhibition curve with a large enough effect; inconclusive = small, poorly fitted or top-dose-only effect, or another doubt; inactive = no such curve, though single readings can be large or run the other way; note: potency is the fitted concentration of half-maximal effect; % is set by controls: 0 for no effect and ±100 for the full control effect
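Luciferase-expressing parasites in RBCs, 2% Hct / 0.1% parasitemia final; RPMI 1640 + 0.5% Albumax; 37 C, 5% CO2, one generation; luminescence read-out, lower signal = inhibition.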
SARS PLpro yeast – SARS-CoV PLP inhibition in yeast; Potency, µM (titrated, usually from 32.9 µM), without a hit: at the highest dose activity, positive = growth rescue, hits mostly activators; 0.19% of 330,000 active; AID 485353; S. cerevisiae expressing SARS-CoV PLpro, growth rescue; note: potency is the fitted concentration of half-maximal effect; 0% is about no effect; nearly all actives have a fitted effect of over 55% in size
Shiga inhibitor – blocks Shiga toxin action in Vero cells; Vero cells, Shiga toxin protein synthesis inhibition reporter; inhibition, % at 38.7 µM; 9.2% of 290,000 active; AID 2315; in the data active = inhibition mostly above about 28%, no sharp cut-off; inactive = mostly below about 43%; note: 0% is about no effect
CHX counter – counter-screen for Shiga toxin inhibitors: cycloheximide protein synthesis inhibition | 12% of 300,000 active | max response, % | cell reporter, cycloheximide protein synthesis inhibition counterscreen | AID 2314; in the data active = max response mostly above about 13%, no sharp cut-off; inactive = mostly below about 14%; note: read at 38.3 µM for the half of the compounds with a filed dose; 0% is about no effect
Pf growth 96h – P. falciparum growth inhibition at 96 hour, primary screen for plastid delayed-death inhibitors; P. falciparum luciferase reporter growth, 96 h; Potency, µM (series often up to 28.7 µM), for inactives: top-dose activity change, negative = inhibition, most hits filed as inhibitors; 6.9% of 320,000 active; AID 504834; active = well fitted inhibition curve with a large enough effect; inconclusive = small, poorly fitted or top-dose-only effect, or another doubt; inactive = no such curve, though single readings can be large or run the other way; note: potency is the fitted concentration of half-maximal effect; % is set by controls: 0 for no effect and ±100 for the full control effect
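Readout is luminescence from an integrated firefly luciferase in P. falciparum. Red cells, 2% hematocrit and 0.05% parasitemia final, were cultured with compound through two parasite generations (96 hours) at 37 C, 5% CO2.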
NS1 inh – inhibitors of influenza NS1 protein function; Potency, µM (doses to about 46.1 µM), inactives show at the highest dose activity, positive = more growth; 0.4% of 270,000 active; note: potency is the fitted concentration of half-maximal effect; actives are rising curves; nearly all actives have a fitted effect of over 50% in size
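Growth recovery, yeast-based: influenza A NS1 expressed in S. cerevisiae causes slow growth, and suppressors are detected by OD600. The parent strain without NS1 is used as positive control.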
* marks the source's active call; other numbers are inactive results; ? = inconclusive; nt = not tested or not shown; [ ] = another dose, or the depositor's remark. Unless noted, calls come from the whole dose curve.

SMILES	Pf growth 48h	SARS PLpro yeast	Shiga inhibitor	CHX counter	Pf growth 96h	NS1 inh
COc1ccc(-c2csc(Nc3ncccn3)n2)cc1C	93%	0%	48*	31*	16%	4%
Cc1cccc(NC(=O)c2ccc(NCCO)c([N+](=O)[O-])c2)n1	76%	3%	53*	30*	184%	-3%
NS(=O)(=O)c1ccc(N/C=C\C(=O)c2ccc3ccccc3c2)cc1	35%	-9%	18	31*	22%	3%
O=C(COc1ccc2c3c(c(=O)oc2c1)CCC3)NCCCN1CCCC1=O	4%	-2%	19	-13	?	-2%
O=C(Nc1ccccc1OC(F)F)c1ccccc1	16%	-20%	-9	10	nt	-13%
O=C(Nc1ccc(F)cc1)Nc1csc2ccccc12	?	-8%	97*	21*	?	-2%
COC(=O)c1ccc(CNC(=O)C2CCC(=O)N(CCN3CCOCC3)C2)cc1 (stereo unspecified)	8%	-2%	-11	8	-23%	14%
COc1ccc(C(=O)N2CCN(Cc3nc(CC4CC4)no3)CC2)cc1	31%	4%	-4	1	?	0%
CC(=O)NC(NC(=S)Nc1ccc(S(N)(=O)=O)cc1)C(Cl)(Cl)Cl (stereo unspecified)	-8%	0%	16	-2	-13%	4%
Cc1ccc(C(=O)c2coc3cc([N+](=O)[O-])c(O)c([N+](=O)[O-])c23)cc1	-11%	-89%	13	7	-22%	-20%
COC(=O)c1c(NC(C)=O)csc1C	-14%	0%	-4	-2	10%	0%
Cc1ccnc(Nc2nc(-c3ccc(O)cc3)cs2)c1	58%	-22%	120*	35*	-6%	-30%
O=C(COC(=O)c1cccnc1Cl)c1ccc(Cl)cc1Cl	-10%	-7%	-16	-4	?	-25%
O=S(=O)(c1ccc2oc(=S)[nH]c2c1)N1CCOCC1	?	2%	nt	nt	8.3µM*	nt
CCOc1cc(/C=N/NC(=O)c2cccc([N+](=O)[O-])c2)ccc1OS(=O)(=O)c1ccccc1	12µM*	-5%	20	-3	?	?
c1ccc2c(c1)Cn1nc(Cc3nc4c(s3)CCCC4)nc1-2	26%	3%	74*	35*	15%	-47%
COc1ccc(OCCSc2nnc(-c3ccoc3C)n2C)cc1	8.3µM*	-2%	7	0	?	-13%
Cc1cccc(NS(=O)(=O)c2cnc(Cl)c(Br)c2)n1	3%	7%	-8	-1	23%	-15%
Oc1ccc(/C=C/c2ccc3cccc(O)c3n2)cc1Br	nt	-10%	68*	50*	?	-83%
CC1(C)OC(=O)N(c2ccccc2)C12C=Cc1c(ccc3ccccc13)O2 (stereo unspecified)	13µM*	-47%	3	8	136%	15%
COc1ccc(CC(=O)OCC(=O)c2ccc(F)cc2)cc1	nt	8%	nt	nt	nt	nt
O=C(Nc1ccc(-c2nc3ncccc3o2)cc1)c1ccco1	56%	-4%	66*	27*	nt	-69%
Cn1c2c(c3ccccc31)CCN1CCC[C@]21c1ccccc1	1%[0.00184 µM]	0%	-6	-2	8.3µM*	-1%
O=C1C=CC(=O)N1c1ccc(Sc2ccc([N+](=O)[O-])cc2)cc1	116%	-6%	22	1	19%	-48%
CCN(CC1CCCN(CCc2cccc(OC)c2)C1)C(=O)c1ccc(COC)o1 (stereo unspecified)	-19%	2%	-21	0	3%	-9%
COc1cc(/C=C2\SC(=S)N(CCC(=O)N3CCCCC3)C2=O)cc(OC)c1OC	?	1%	-4	-2	24%	17%
CCCN(CCC)c1c([N+](=O)[O-])cc(S(N)(=O)=O)cc1[N+](=O)[O-]	nt	nt	-26	-7	nt	nt
Clc1cncc(Cl)c1N/N=C/c1ccccc1	40%	-4%	48*	29*	95%	-58%
O=C(c1cccc([N+](=O)[O-])c1)c1cc2ccccc2o1	6%	27%	9	17	?	10%
COC(=O)CNC(=O)c1cccc(-c2ccc(OC)cc2)c1	66%	-2%	80*	36*	2.3µM*	-32%
